An excerpt weighted towards active compounds, which were near 9.4% of everything screened.
Pf growth 48h – P. falciparum growth inhibition at 48 hours (one generation) | Potency, µM (top dose mostly 28.7 µM), for the others: at the highest dose activity change, negative = inhibition, usual class: inhibitors | P. falciparum luciferase growth in erythrocytes, 48 h | AID 504832 | 5.9% of 310,000 active; note: % is set by controls: 0 for no effect and ±100 for the full control effect
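Here the parasites carry a stable luciferase gene and grow inside erythrocytes in Albumax-based RPMI medium with compound for one erythrocytic cycle. Activity is scored as loss of luminescent signal.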
AMA1 RON2 block – inhibitors of Plasmodium falciparum AMA1-RON2 interaction; AlphaScreen AMA1-biotinylated RON2 peptide binding; Potency, µM (series often up to 58.2 µM), without a hit: at the top dose activity change, negative = inhibition, actives largely listed as inhibitors; 0.2% of 360,000 active;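 note: 0% = vehicle wells and -100% = peptide control; nearly all actives have a fitted effect of over 45% in size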
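AMA1 (3D7) with his tag at 25 nM final met compounds first, then biotinylated RON2 peptide at 25 nM; detection used donor plus acceptor beads, 10 µg/mL apiece, read by AlphaScreen after 30 min at room temperature.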
Pf growth 96h – inhibits malaria parasite growth, 96 h; 6.9% of 320,000 active; Potency, µM (doses to about 28.7 µM), for inactives: top-dose activity change, negative = inhibition, most hits filed as inhibitors; P. falciparum luciferase reporter growth, 96 h; note: % is set by controls: 0 for no effect and ±100 for the full control effect
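Erythrocytes infected with luciferase-expressing P. falciparum were dispensed at 2% hematocrit and 0.05% parasitemia (final), then incubated with compounds 96 hours at 37 C in 5% CO2. Luminescence after detection reagent addition reported growth.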
SARS PLpro yeast – blocks SARS-CoV papain-like protease in a yeast assay. S. cerevisiae expressing SARS-CoV PLpro, growth rescue. Potency, µM (doses to about 32.9 µM), without a hit: at the top dose activity, positive = growth rescue, hits mostly activators. 0.19% of 330,000 active. AID 485353; calls by dose curve; note: 0% is about no effect; nearly all actives have a fitted effect of over 55% in size
An asterisk follows results filed as active; ? = inconclusive; . = no result given; [ ] = remark or other dose. Unless noted, calls come from the whole dose curve; as a rule, active = well fitted curve in the direction sought with a large enough effect; inconclusive = small, poorly fitted or top-dose-only effect, or another doubt; inactive = no such curve, though single readings can be large; an effect the other way counts as inactive or inconclusive. Potency is the fitted concentration of half-maximal effect.

SMILES | Pf growth 48h | AMA1 RON2 block | Pf growth 96h | SARS PLpro yeast
O=S(=O)(c1ccc(N2CCN(S(=O)(=O)c3ccc4c(c3)OCCO4)CC2)nc1)N1CCCC1 | 13µM* | -8% | -8% | 1%
CN(Cc1cn(C)nc1-c1ccccc1F)C1CCOC1 (stereo not drawn) | 12% | -2% | 0% | 1%
CCOC(=O)c1cnc2ccc(OCC)cc2c1NCc1ccccc1 | 12µM* | 12% | ? | -8%
CCN(CC)c1ccc(/C=C/c2cc(-c3ccccc3)c3ccccc3n2)cc1 | ? | 90% | 12µM* | -1%
COc1ccc(C2c3ccc4ccccc4c3Oc3ncn4nc(Cc5ccccc5)nc4c32)cc1OC (stereo not drawn) | ? | -19% | 12% | 1%
COc1ccccc1Oc1ccc2c(c1)C(=O)N(c1cccc3ncccc13)C2=O | 13% | 0% | 185% | -15%
Cc1cccn2c(=O)c3cc(C#N)c(=NC(=O)c4cccs4)n(CCCOC(C)C)c3nc12 | 1.7µM* | 2% | 1.9µM* | 2%
CC1C(=O)Nc2ccc(S(=O)(=O)N3CCc4ccccc4C3)cc2NC1=O (stereo not drawn) | -20% | 9% | ? | 1%
O=C(Nc1cccnc1)Nc1ccccn1 | 18% | -12% | 11% | 0%
CC(=O)c1ccc2c(c1)C1C(Cl)C(Sc3ccccc3[N+](=O)[O-])CC1C(C(=O)O)N2 (stereo not drawn) | -23% | -27% | 2.6µM* | -5%
CN(C)c1ccc(N=Nc2ccccc2C(=O)OCC(=O)N2CCCC2)cc1 | ? | ? | 13µM* | -16%
CCCCC(CC)COC(=O)c1ccccc1C(=O)OCC(CC)CCCC (stereo not drawn) | ? | 16% | -1% | .
CSCCC1NC(=O)N(CC(=O)Nc2c(C(C)C)cccc2C(C)C)C1=O (stereo not drawn) | -2% | -3% | 11% | 2%
CCCCCCNc1nc(NCc2ccco2)nc(OCC)n1 | -10% | -5% | . | -21%
Cc1ccc2c(c1)c1c3n2CCN(C(=O)CN2CCN(C)CC2)C3CCC1 (stereo not drawn) | ? | -23% | . | 1%
O=C(Cc1ccc(Cl)cc1)N1CCOCC1 | 0% | -13% | 15µM* | -4%
CCCCn1c(N)c(N(CCOC)C(=O)c2ccc(N3C(=O)c4ccccc4C3=O)cc2)c(=O)[nH]c1=O | . | 16% | . | .
Cc1ccccc1-c1cc2c(nn1)-c1ccccc1C2=O | 4.1µM* | -14% | . | -17%
CCCCN1C(=O)/C(=C/C=C2\SCCN2C)SC1=S | 183% | 10µM* | -1% | -12%
Cc1ccc2c(Cl)cc(Cl)c(OCC(=O)N3CCOCC3)c2n1 | ? | -8% | ? | -1%
Cc1nn(-c2ccccc2)c(N2CCCC2)c1/C=N/NC(=O)c1cc(-c2cccnc2)nc2ccccc12 | 12µM* | -1%[11.6 µM] | ? | -5%
COC(=O)[C@@]1(Cc2ccc(OC)cc2)[C@H]2c3cc(C(=O)N4CCCC4)n(Cc4ccc(C)o4)c3C[C@H]2CN1C(=O)c1ccccc1 | ? | . | 2.1µM* | 11%
COCCCNC(=O)C1CCC(CNS(=O)(=O)c2ccc(C)cc2)CC1 (stereo not drawn) | 10µM* | . | 77%[5.75 µM] | -5%
O=C1c2ccccc2C(=O)c2c1cccc2N1CCCC1 | 66% | 13µM* | 0% | -47%
COc1ccc([C@H]2/C=C\CN(S(=O)(=O)c3cccc4cccnc34)[C@@H](C)C(=O)N2Cc2ccc(F)cc2)cc1 | . | -6% | . | .
SMILES | Pf growth 48h | AMA1 RON2 block | Pf growth 96h | SARS PLpro yeast
Cc1cc2[nH]c(=O)c(=O)[nH]c2cc1S(=O)(=O)NC1CCC(C)CC1 (stereo not drawn) | ? | -2% | 0% | 3%
Cc1ccc(NC2=CC(=O)CC(c3ccc(Cl)cc3)C2)cc1 (stereo not drawn) | 13µM* | 9%[2.32 µM] | ? | 7%
Cn1c(=O)c2c(nc(N3CCC(C(N)=O)CC3)n2CCSc2nc3ccccc3s2)n(C)c1=O | 2.9µM* | 1% | 3% | 0%
CCOC(=O)c1c(C)n(-c2ccc(F)cc2)c2ccc(O)cc12 | 2.6µM* | -10% | 6% | 1%
CC1CCCC(NC(=O)C2CCC(CNc3c(N4CCCC4)c(=O)c3=O)CC2)C1C (stereo not drawn) | -15% | 2% | -22% | 0%
Cc1ccc(CNS(=O)(=O)c2ccc3c(c2)CCN3C(=O)C2CCC2)cc1 | 18% | 5% | 13µM* | -2%
CCNC(=S)N1CCN(S(=O)(=O)c2ccc(C)cc2)CC1 | 18% | -11% | -12% | -6%
Cc1ccc(C(c2c(C)nn(-c3ccccc3)c2N)c2c(C)nn(-c3ccccc3)c2N)cc1 | 10µM* | -5% | 13µM* | 4%
CCOC(=O)CSc1nc2sc3c(c2c(=O)n1-c1ccc(OC)cc1)CCN(C)C3 | 1.9µM* | -6% | 1.5µM* | -1%
Cc1cccn2c(=O)c3cc(C(=O)NCc4ccco4)c(=N)n(CCc4ccccc4)c3nc12 | 0.59µM* | 1% | 0.59µM* | -1%
O=C(CN1CCN(S(=O)(=O)c2ccccc2)CC1)N1CCc2ccccc21 | ? | -7% | 12µM* | -4%
CCC(C)N(C)Cc1cccc(C2(O)CCN(S(=O)(=O)c3ccc(F)c(C)c3)CC2)c1 (stereo not drawn) | 13µM* | -2% | ? | -4%
COc1cc(/C=C/c2cccc[n+]2C)ccc1OCC(=O)Nc1ccccc1 | 1µM* | -9% | 0% | -2%
CC(OC(=O)c1ccc(=O)n(Cc2ccccc2)n1)C(=O)Nc1cccc(Cl)c1 (stereo not drawn) | -16% | -5% | 20% | -11%
CC1=CC(C)(C)Nc2ccc(OC(=O)c3cccnc3)cc21 | 5.2µM* | -12% | . | -18%
CCOC(=O)COc1nc(-c2ccccc2)cc(-c2ccco2)c1C#N | 9% | -16% | -1% | -1%
C[C@H](NC(=O)c1nc[nH]c1C(=O)N[C@@H](C)C(=O)OC(C)(C)C)C(=O)OCc1ccccc1 | -2% | 149% | 1% | -3%
Cc1onc(-c2c(Cl)cccc2Cl)c1C(=O)c1ccccc1 | -12% | -3% | ? | -1%

Source: PubChem (National Center for Advancing Translational Sciences (NCATS))
